Source: PubChem BioAssay
Unmarked numbers belong to inactive results. How the calls were made is not given here.

test system: Aerobactin synthetase IucA (Klebsiella pneumoniae hvKP1); experiment: IucA enzyme inhibition, primary screen, biochemical, Spectrum library (AID 1346200); conditions: malachite green pyrophosphate, A620, at 8 µM, active compounds read low;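 further: 100% = wells without compound and 0% = wells lacking enzyme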

SMILES	activity remaining
C=C1CCC2[C@](C)(CO)[C@H](O)CC[C@@]2(C)[C@@H]1C/C=C1/C(=O)OC[C@H]1O (some centres undefined)	108%
CN(C)CCc1c[nH]c2ccc(C[C@H]3COC(=O)N3)cc12	112%
CC(CC(O)C1OC1(C)C)[C@@H]1CCC2(C)C3=CCC4C(C)(C)C(=O)CCC4(C)C3CC[C@@]12C (some centres undefined)	102%
Cc1cc(=O)[nH]c(=S)[nH]1	95.7%
N[C@H](C(=O)O)[C@@H]1CC(Cl)=NO1	112%
CN[C@@H]1[C@H](OC2[C@H](O[C@H]3[C@H](O)[C@@H](O)[C@H](N=C(N)N)[C@@H](O)[C@@H]3N=C(N)N)O[C@@H](C)[C@]2(O)C=O)O[C@@H](CO)[C@H](O)[C@H]1O (some centres undefined)	108%
CN(CCOc1ccc(CC2SC(=O)NC2=O)cc1)c1ccccn1 (centres undefined)	113%
O=C(O)C1(O)C[C@@H](O)C(O)[C@H](O)C1 (some centres undefined)	89.8%
COC1C(O)C(O[C@H]2CC[C@]3(C=O)C4C(CC[C@]3(O)C2)[C@@]2(O)CC[C@H](C3=CC(=O)OC3)[C@@]2(C)C[C@H]4OC(C)=O)OC(C)C1OC(C)=O (some centres undefined)	122%
Cn1c(=O)[nH]c(=O)c2[nH]cnc21	109%
COc1cc(/C=C/C(=O)O)ccc1O	100%
Cc1cc(O)c2c(c1)C(=O)c1cccc(O)c1C2=O	107%
COC1(C)CCC2OC2(C)CCC2C1CC2(C)C (centres undefined)	113%
C[C@@H]1CCC2[C@](C)(CO)[C@@H](O)CC[C@]2(C)[C@@]12CC[C@@](CO)(CCO)O2 (some centres undefined)	113%
